PubChem BioAssay (NCI)
Compounds without any hit were thinned out: in the full panel of roughly 83,000, 20% have a hit.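 Treatment: one concentration, 48 hours, 96-well format. Scoring: percent growth, with anything below 10 considered active.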 Unmarked numbers belong to inactive results. Active and inactive are the calls of the source.

Columns and labels:
Experiment in all cases: NCI-60 one-dose screen, 48 h (100 = growth as untreated, 0 = no growth, -100 = all killed)
Settings in all cases: 10 µM unless noted
SK-MEL-2 melanoma = tested on: SK-MEL-2 melanoma
EKVX NSCLC = tested on: EKVX NSCLC
SN12C renal = tested on: SN12C renal
UO-31 renal = tested on: UO-31 renal
TK-10 renal = tested on: TK-10 renal
ACHN renal = tested on: ACHN renal
CAKI-1 renal = tested on: CAKI-1 renal
A498 renal = tested on: A498 renal
CCRF-CEM leukemia = tested on: CCRF-CEM leukemia
RPMI-8226 leukemia = tested on: RPMI-8226 leukemia
OVCAR-8 ovarian = tested on: OVCAR-8 ovarian
OVCAR-5 ovarian = tested on: OVCAR-5 ovarian
OVCAR-4 ovarian = tested on: OVCAR-4 ovarian
SK-OV-3 ovarian = tested on: SK-OV-3 ovarian
IGROV1 ovarian = tested on: IGROV1 ovarian
OVCAR-3 ovarian = tested on: OVCAR-3 ovarian
HS 578T breast = tested on: HS 578T breast
NCI/ADR-RES ovarian = tested on: NCI/ADR-RES ovarian
MOLT-4 leukemia = tested on: MOLT-4 leukemia
SR leukemia = tested on: SR leukemia

Compound | growth (SK-MEL-2 melanoma) | growth (EKVX NSCLC) | growth (SN12C renal) | growth (UO-31 renal) | growth (TK-10 renal) | growth (ACHN renal) | growth (CAKI-1 renal) | growth (A498 renal) | growth (CCRF-CEM leukemia) | growth (RPMI-8226 leukemia) | growth (OVCAR-8 ovarian) | growth (OVCAR-5 ovarian) | growth (OVCAR-4 ovarian) | growth (SK-OV-3 ovarian) | growth (IGROV1 ovarian) | growth (OVCAR-3 ovarian) | growth (HS 578T breast) | growth (NCI/ADR-RES ovarian) | growth (MOLT-4 leukemia) | growth (SR leukemia)
O=C(Nc1ccccc1)Oc1ccccc1-c1ccccc1 | 93.2% | 96.5% | 98.5% | 57.7% | 94.1% | 99.9% | 88.2% | 75.3% | 95.8% | 96.5% | 98.4% | 90.5% | 103% | 80.1% | 107% | 106% | 93.3% | 99.9% |  | 
COc1cc(CNC(=O)CCCCC[P+](c2ccccc2)(c2ccccc2)c2ccccc2)c(OC)c2c1OCO2 | 60.3% | 71.8% | 75.4% | 92.3% | 84.3% | 106% | 89.4% | 78.8% |  | 1.67% (active) | 75.3% | 99.5% | 23.7% | 127% | 41.8% | 44.5% | 78% | 105% | 99.2% | 22.9%
COc1cc2nc(-c3ccc(C#N)cc3)[nH]c(=O)c2cc1OC | 128% | 98.7% | 91.7% | 97.4% | 271% | 118% | 92% | 120% | 188% | 135% | 102% | 102% | 113% | 112% | 113% | 109% | 106% | 98.7% |  | 
CN1C(=O)N(C)[C@H]2NC(NN)=N[C@H]21 | 108% | 99.1% | 99.8% | 93.5% | 97.4% | 104% | 89.2% | 97.9% |  | 118% | 103% | 98.8% | 103% | 121% | 98.9% | 109% | 95.2% |  | 101% | 100%
COc1ccccc1/C=C1\Oc2cc(OCCCN3CCCC3)ccc2C1=O | 102% | 90.6% | 86.9% | 77.9% | 104% | 97.4% | 77.8% | 77.3% |  | 107% | 93.7% | 84.2% | 89% | 108% | 92.3% | 94.8% | 83.7% | 84.6% | 93.3% | 46.9%
NS(=O)(=O)c1cccc(NC(=O)C(=O)C2C(=O)Nc3ccccc32)c1 (stereo not given) | 113% | 76% | 99.5% | 67.2% | 129% | 90.4% | -3.03% (active) | 120% | 69.7% | 47.7% | 106% | 96% | 102% | 106% | 76.4% | 96.6% | 101% | 97.5% | 100% | 
COc1ccc(/C=C(/c2ccccc2)[N+](=O)[O-])cc1 | -49.7% (active) | -29.6% (active) | -38.4% (active) | -100% (active) | -83.2% (active) | -97.4% (active) | -88.3% (active) | 10% |  | -28% (active) | -7.29% (active) | -59.6% (active) | -59.5% (active) | 9.1% (active) | -26.1% (active) | -96.5% (active) | 14.4% | 7.74% (active) | -15.5% (active) | -19.1% (active)
Nc1nnc2cc(Cl)ccc2n1 | -25.9% (active) | 112% | 90.1% | 89.8% | 136% | 89.9% | 112% | 54% | 87.7% | 68.9% | 105% | 105% | 111% | 96.5% | 96.3% | 145% | 86.4% | 96.3% | 111% | 
CCN1C(=O)N(CC)C2NC(SC)=NC21 (stereo not given) | 111% | 97.6% | 95.9% | 89.7% | 115% | 99.8% | 87.9% | 90.2% |  | 157% | 104% | 88.9% | 103% | 104% | 102% | 102% | 94.1% | 99.7% | 102% | 107%
O=c1[nH]c2c(s1)CCCC2CN1CCCCC1 (stereo not given) | 97.2% | 105% | 103% | 89.3% | 93% | 97.6% | 99% | 95.8% | 109% | 103% | 113% | 89.2% | 113% | 86.6% | 120% |  | 105% | 99% |  | 
CSc1nnc2c(=O)n(C)c(=O)n(C)c2n1 | -28.8% (active) | 111% | 96.1% | 88.9% | 99.9% | 98% | 110% | 88.7% | 88.3% | 75.8% | 106% | 100% | 105% | 103% | 101% | 144% | 86.6% | 101% | 106% | 
COc1ccc(Cc2nc3cc(OC)c(OC)cc3c(=O)[nH]2)cc1 | 105% | 105% | 67.9% | 69.6% | 237% | 72.2% | 95.7% | 122% |  | 52.6% | 73.5% | 78.6% | 105% | 148% | 65.7% | 78.9% | 77.5% |  | 80.7% | 36.1%
COc1cc2nnn3c4ncccc4c(N=O)c3c2cc1OC | 101% | 106% | 81.4% | -6.2% (active) | 98.8% | -2.46% (active) | 74.9% | 174% | -13.4% (active) | -11.8% (active) | 14.3% | 102% | 50.3% | 104% |  |  | 116% | 44.6% | -14.9% (active) | 
Cc1cccc(C)c1-c1cc(Cc2ccc(Cl)cc2)c(=O)[nH]n1 | 114% | 92.8% | 89.5% | 52.5% | 114% | 112% | 146% | 104% |  | 52.2% | 97.1% | 96.5% | 97.6% | 103% | 77.6% | 103% | 94% | 96.1% | 74.3% | 4.66% (active)
COc1ccccc1/C=C1\COc2ccc(-c3ccccc3)cc2C1=O | 44.7% | 94% | 54% | 49.3% | 52% | 60.8% | 86.4% | 42.8% | -25.3% (active) | -37.3% (active) | 36.1% | 104% | 76.1% | 50.7% | 56.6% | -29% (active) | 38.9% | -45.6% (active) | -18% (active) | 
O=C(N/N=C/c1ccc(O)c(O)c1)c1sc2ccccc2c1Cl | -13.4% (active) | 98.3% | 77.1% | 61% | 109% | 62.9% | 84.7% | 71.4% | 14.1% | 16.6% | 90.4% | 100% | 92.7% | 75.7% | 64.1% | 96.9% | 84.4% | 83.7% | 43.7% | 
CCNC(=O)c1[nH]cc(-c2ccc(OC)cc2)c1-c1cc(OC)c(OC)c(OC)c1 | 67.5% | 62.4% | 60.5% | 30.7% | 83.9% | 35.8% | 29.4% | -14% (active) |  | 38% | 66.3% | 74.6% | 45.7% | 57.7% | 47.4% | 2.53% (active) | 45.3% | 19.8% | 92% | 19.5%
